Results filed as inconclusive are left out. Active and inactive are the calls of the source. Calls follow the shape of the dose curve; as a rule, active = well fitted curve in the direction sought with a large enough effect; inconclusive = small, poorly fitted or top-dose-only effect, or another doubt; inactive = no such curve, though single readings can be large; an effect the other way counts as inactive or inconclusive.
What was measured:
[1] = biological target: Rap guanine nucleotide exchange factor 3 (Homo sapiens) (UniProt O95398); assay: Confirmatory qHTS for antagonist of cAMP-regulated guanine nucleotide exchange factor 3 (EPAC1) (AID 1645880); also: nearly all actives have a fitted effect of over 55% in size; also: potency is read from the fitted curve at half-maximal effect
How it was run: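 Released BODIPY-GDP fluoresces less than Rap1-bound BODIPY-GDP; the signal is followed at 480/540 nm at 5-min intervals over 30 min, after 5 min at room temperature. Reactions contain 100 nM EPAC1, 250 nM RAP1B-BODIPY-GDP and 50 uM GDP; results are normalized to ATA and DMSO.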

[2] = biological target: Rap guanine nucleotide exchange factor 3 (Homo sapiens) (UniProt O95398); assay: Confirmatory qHTS for agonist of cAMP-regulated guanine nucleotide exchange factor 3 (EPAC1) (AID 1645881);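 also: EPAC1 catalysed release of BODIPY-GDP from Rap1B seen as fluorescence loss; 100% = effect of cAMP agonist control; nearly all actives have a fitted effect of over 75% in size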
[3] = biological target: Rap guanine nucleotide exchange factor 4 (Homo sapiens) (UniProt Q8WZA2); assay: Confirmatory qHTS for agonist of cAMP-regulated guanine nucleotide exchange factor 4 (EPAC2) (AID 1645884);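 also: nucleotide exchange releases bodipy-GDP from Rap1 and this lowers its fluorescence; % is scaled to controls: 0 for no effect and ±100 for the full control effect; nearly all actives have a fitted effect of over 65% in size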
[4] = biological target: Rap guanine nucleotide exchange factor 4 (Homo sapiens) (UniProt Q8WZA2); assay: Confirmatory qHTS for antagonist of cAMP-regulated guanine nucleotide exchange factor 4 (EPAC2) (AID 1645885); also: nearly all actives have a fitted effect of over 25% in size; also: potency is read from the fitted curve at half-maximal effect; as to activity change, negative = inhibition: % is scaled to controls: 0 for no effect and ±100 for the full control effect
[5] = biological target: Rap guanine nucleotide exchange factor 3 (Homo sapiens) (UniProt O95398); assay: Counterscreen qHTS for antagonist of cAMP-regulated guanine nucleotide exchange factor 3 (EPAC1) (AID 1645888); also: % of control where 0% means no effect
How it was run: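 Measured: fluorescence of BODIPY-GDP bound to Rap1B, which falls as exchange proceeds. Conditions include 50 uM competing GDP, 5 and 30 min reads, and a later cAMP challenge for antagonist detection.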

Chain of Rap guanine nucleotide exchange factor 3 (Homo sapiens) (O95398 whole entry, looked up): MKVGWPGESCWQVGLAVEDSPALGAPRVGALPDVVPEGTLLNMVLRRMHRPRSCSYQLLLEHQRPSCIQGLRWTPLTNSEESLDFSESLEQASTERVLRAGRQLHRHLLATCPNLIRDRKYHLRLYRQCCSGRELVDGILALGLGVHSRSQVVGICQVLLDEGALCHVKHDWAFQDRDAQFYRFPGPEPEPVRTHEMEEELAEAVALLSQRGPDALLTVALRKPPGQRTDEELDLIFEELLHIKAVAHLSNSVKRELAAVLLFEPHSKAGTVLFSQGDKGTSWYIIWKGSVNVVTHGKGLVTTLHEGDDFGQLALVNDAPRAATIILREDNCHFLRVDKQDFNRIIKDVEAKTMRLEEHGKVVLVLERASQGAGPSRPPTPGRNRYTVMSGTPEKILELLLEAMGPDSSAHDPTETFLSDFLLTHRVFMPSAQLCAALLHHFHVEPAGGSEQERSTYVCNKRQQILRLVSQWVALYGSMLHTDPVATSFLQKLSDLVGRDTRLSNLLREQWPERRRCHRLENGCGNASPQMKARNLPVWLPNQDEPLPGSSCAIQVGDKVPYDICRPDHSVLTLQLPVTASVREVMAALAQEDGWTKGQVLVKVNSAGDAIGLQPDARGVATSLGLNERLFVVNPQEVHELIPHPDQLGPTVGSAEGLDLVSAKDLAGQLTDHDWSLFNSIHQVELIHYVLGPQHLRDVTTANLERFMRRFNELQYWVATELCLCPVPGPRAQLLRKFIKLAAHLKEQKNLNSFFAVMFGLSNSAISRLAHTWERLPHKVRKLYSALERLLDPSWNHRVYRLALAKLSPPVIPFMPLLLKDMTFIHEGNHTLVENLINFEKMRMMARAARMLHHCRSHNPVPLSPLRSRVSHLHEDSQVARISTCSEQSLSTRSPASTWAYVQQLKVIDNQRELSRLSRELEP
Chain of Rap guanine nucleotide exchange factor 4 (Homo sapiens) (Q8WZA2 whole entry, looked up): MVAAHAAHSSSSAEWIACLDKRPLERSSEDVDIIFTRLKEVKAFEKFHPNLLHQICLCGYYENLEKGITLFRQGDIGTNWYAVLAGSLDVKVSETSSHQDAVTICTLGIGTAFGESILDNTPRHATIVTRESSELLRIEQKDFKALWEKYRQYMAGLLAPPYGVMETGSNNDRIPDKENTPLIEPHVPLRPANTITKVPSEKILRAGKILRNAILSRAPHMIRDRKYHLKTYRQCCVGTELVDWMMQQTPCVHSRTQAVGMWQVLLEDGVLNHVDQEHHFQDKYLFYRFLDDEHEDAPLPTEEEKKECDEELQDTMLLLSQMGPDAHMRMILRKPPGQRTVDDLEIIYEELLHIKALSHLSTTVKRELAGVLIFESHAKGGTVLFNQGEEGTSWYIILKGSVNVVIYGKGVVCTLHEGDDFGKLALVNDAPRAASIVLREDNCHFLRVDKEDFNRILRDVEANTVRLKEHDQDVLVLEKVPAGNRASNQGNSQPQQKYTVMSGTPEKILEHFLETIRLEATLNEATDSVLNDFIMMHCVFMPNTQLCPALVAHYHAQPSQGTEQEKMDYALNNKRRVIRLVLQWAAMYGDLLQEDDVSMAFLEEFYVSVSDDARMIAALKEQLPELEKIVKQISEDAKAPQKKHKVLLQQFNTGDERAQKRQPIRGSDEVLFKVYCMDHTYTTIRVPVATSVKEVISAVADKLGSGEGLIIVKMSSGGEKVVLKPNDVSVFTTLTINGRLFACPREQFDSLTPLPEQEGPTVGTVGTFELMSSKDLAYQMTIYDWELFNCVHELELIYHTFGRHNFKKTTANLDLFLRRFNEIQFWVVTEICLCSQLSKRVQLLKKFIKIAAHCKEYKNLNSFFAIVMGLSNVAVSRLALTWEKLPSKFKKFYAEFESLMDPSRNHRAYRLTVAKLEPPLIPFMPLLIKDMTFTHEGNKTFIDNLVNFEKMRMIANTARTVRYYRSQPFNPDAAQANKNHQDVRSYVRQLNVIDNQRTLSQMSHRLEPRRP

Cc1ccc(O)c(N=Cc2cc(Cc3ccccc3)cc([N+](=O)[O-])c2O)c1
inactive: Potency [2] | Potency [3] | Potency [5]
active: Potency [1] 33.8 µM | Potency [4] 47.8 µM

N#C/C(=C\c1ccc(C(=O)O)cc1)c1nc2sc3c(c2c(=O)[nH]1)CCCC3
inactive: Potency [1] | Potency [2] | activation [3] 10.5% [at 17.1 µM, percent relative to cAMP agonist control] | Potency [4] | activity change, negative = inhibition [5] 7.93% [at 30.8 µM]

CC(C)c1ccc(NC(=O)c2ccc(Cn3nc(N4CCN(c5ccccc5)CC4)ccc3=O)o2)cc1
inactive: Potency [2] | Potency [3] | Potency [4] | Potency [5]
active: Potency [1] 84.9 µM

CCC(C)N(C(=O)COC(=O)C1CCN(S(=O)(=O)c2ccc(C)c(C)c2)CC1)C1CCS(=O)(=O)C1 (stereo not given)
inactive: Potency [1] | Potency [2] | Potency [3] | Potency [4] | Potency [5]

OC[C@H]1O[C@H](OCCc2ccc(O)cc2)[C@H](O)[C@@H](O)[C@@H]1O
inactive: Potency [1] | Potency [2] | Potency [3] | Potency [4] | Potency [5]

COc1ccc2oc(C)c(C(=O)c3ccc(C)cc3)c2c1
inactive: Potency [1] | Potency [2] | activation [3] 14.7% [at 17.1 µM, percent relative to cAMP agonist control] | Potency [4] | activity change, negative = inhibition [5] -20.6% [at 30.8 µM]

CC1=NN(c2ccccc2)C(=O)C1/C=C1\NC(=S)NC1=O (stereo not given)
active: Potency [1] 67.5 µM
inactive: Potency [2] | Potency [3] | Potency [4] | Potency [5]

CSCCC(NC(=O)c1ccc(Cl)cc1)C(=O)OCC(=O)N1CCCC1=O (stereo not given)
inactive: Potency [1] | Potency [2] | activation [3] 10.4% [at 17.1 µM, percent relative to cAMP agonist control] | Potency [4] | activity change, negative = inhibition [5] 5.02% [at 30.8 µM]

Cn1c(=O)c2c(nc(N3CCOCC3)n2CCSc2ncccn2)n(C)c1=O
inactive: Potency [1] | Potency [2] | activation [3] 5.38% [at 17.1 µM, percent relative to cAMP agonist control] | activity change, negative = inhibition [5] -3.24% [at 30.8 µM]
active: Potency [4] 0.338 µM

CCNC(=O)COc1ccc(/C=C2\COc3ccccc3C2=O)cc1OC
inactive: Potency [1] | Potency [2] | activation [3] 4.45% [at 17.1 µM, percent relative to cAMP agonist control] | Potency [4] | activity change, negative = inhibition [5] 0.373% [at 30.8 µM]

S=C(Nc1ccccc1)Nc1ccccn1
inactive: Potency [1] | Potency [2] | activation [3] 9.11% [at 17.1 µM, percent relative to cAMP agonist control] | Potency [4] | activity change, negative = inhibition [5] 9.21% [at 30.8 µM]

CCn1c(C)nc2cc(C(=O)N/N=C(\C)c3ccccc3O)ccc21
inactive: Potency [2] | activation [3] 0.106% [at 17.1 µM, percent relative to cAMP agonist control] | Potency [4] | activity change, negative = inhibition [5] -28% [at 30.8 µM]
active: Potency [1] 7.08 µM

O=C1Nc2ccccc2SC1c1ccccc1 (stereo not given)
inactive: Potency [1] | Potency [2] | activation [3] 3.23% [at 17.1 µM, percent relative to cAMP agonist control] | Potency [4] | activity change, negative = inhibition [5] -15.7% [at 30.8 µM]

CCOC(=O)C(Cc1ccc(NC(=O)/C(=C\c2ccccc2)NC(=O)c2ccccc2)cc1)N1C(=O)c2ccccc2C1=O (stereo not given)
inactive: Potency [1] | Potency [2] | Potency [3] | Potency [4] | Potency [5]

CCCCn1c(N)c(N(CCOC)C(=O)c2ccc(C)c(S(=O)(=O)N3CCCCC3)c2)c(=O)[nH]c1=O
inactive: Potency [1] | Potency [2] | Potency [3] | Potency [4] | Potency [5]

Cc1c(C(=O)NCc2ccc(F)cc2)sc(=O)n1Cc1ccccc1F
active: Potency [4] 67.5 µM
inactive: Potency [1] | Potency [2] | Potency [3] | Potency [5]

c1ccc(CN(Cc2ccccc2)c2c3c(nc4ncnn24)CCC3)cc1
inactive: Potency [1] | Potency [2] | Potency [3] | Potency [4] | Potency [5]

COc1ccc(/C=C2/SC(=S)N(c3ccc(S(=O)(=O)Nc4nccs4)cc3)C2=O)cc1
active: Potency [1] 33.8 µM
inactive: Potency [2] | Potency [3] | Potency [4] | Potency [5]

O=C(c1cccc(-n2cccc2)c1)N1CCN(S(=O)(=O)c2ccccc2)CC1
inactive: Potency [2] | Potency [3] | Potency [4] | Potency [5]
active: Potency [1] 37.9 µM
